Test results taken from PubChem BioAssay (NCI).
About 83,000 compounds went through this panel and 20% of them were active in at least one assay; those are over-represented in the sample as a whole.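 For each line, cells grew in 96-well plates with the test compound present at a single concentration for 48 hours.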 Activity calls are given as the source filed them. The calls were made as follows: active = growth percent below 10; inactive = the rest.

Columns and labels:
Test in all cases: NCI-60 one-dose screen, 48 h (100 = growth as untreated, 0 = no growth, -100 = all killed)
Conditions in all cases: 10 µM unless noted
HCT-15 colon = test system: HCT-15 colon
HT29 colon = test system: HT29 colon
SNB-75 CNS = test system: SNB-75 CNS
SNB-19 CNS = test system: SNB-19 CNS
U251 CNS = test system: U251 CNS
PC-3 prostate = test system: PC-3 prostate
SK-MEL-5 melanoma = test system: SK-MEL-5 melanoma
UACC-62 melanoma = test system: UACC-62 melanoma
LOX IMVI melanoma = test system: LOX IMVI melanoma
SK-MEL-28 melanoma = test system: SK-MEL-28 melanoma
SK-MEL-2 melanoma = test system: SK-MEL-2 melanoma
EKVX NSCLC = test system: EKVX NSCLC
SN12C renal = test system: SN12C renal
UO-31 renal = test system: UO-31 renal
TK-10 renal = test system: TK-10 renal
ACHN renal = test system: ACHN renal
CAKI-1 renal = test system: CAKI-1 renal
A498 renal = test system: A498 renal
CCRF-CEM leukemia = test system: CCRF-CEM leukemia
MOLT-4 leukemia = test system: MOLT-4 leukemia

Measured: growth

C[C@H](c1nc2ccc(C#N)cc2[nH]1)[C@H]1CC[C@H]2[C@@H]3CCC4=CC(=O)CC[C@]4(C)[C@H]3CC[C@]12C
inactive: HCT-15 colon 44.7% | HT29 colon 32.9% | SNB-75 CNS 75.7% | SNB-19 CNS 71.6% | U251 CNS 65.3% | PC-3 prostate 28.5% | SK-MEL-5 melanoma 50.4% | UACC-62 melanoma 56.6% | LOX IMVI melanoma 71.7% | SK-MEL-28 melanoma 89.4% | SK-MEL-2 melanoma 84.9% | EKVX NSCLC 58.4% | SN12C renal 69.5% | UO-31 renal 51.8% | TK-10 renal 95.2% | ACHN renal 80.4% | CAKI-1 renal 50.8% | A498 renal 14.5% | CCRF-CEM leukemia 46.5% | MOLT-4 leukemia 49.2%

O=C(Nc1nc(Cl)nc(Nc2ccc(N3CCOCC3=O)cc2)n1)c1ccc(Cl)s1
inactive: HCT-15 colon 94.2% | HT29 colon 94.3% | SNB-75 CNS 103% | SNB-19 CNS 88.2% | U251 CNS 85.4% | PC-3 prostate 85.4% | SK-MEL-5 melanoma 91.3% | UACC-62 melanoma 87% | LOX IMVI melanoma 62.1% | SK-MEL-28 melanoma 96% | SK-MEL-2 melanoma 84% | EKVX NSCLC 102% | SN12C renal 92.1% | UO-31 renal 91.5% | TK-10 renal 120% | ACHN renal 95.7% | CAKI-1 renal 99.8% | A498 renal 85.7% | CCRF-CEM leukemia 80.9% | MOLT-4 leukemia 85.2%

COc1ccc2c(c1)oc1c(C)c3c(c(C)c12)C(=O)N(CCOS(C)(=O)=O)C3=O
inactive: HCT-15 colon 102% | HT29 colon 101% | SNB-75 CNS 103% | SNB-19 CNS 95.4% | U251 CNS 108% | PC-3 prostate 96.5% | SK-MEL-5 melanoma 101% | UACC-62 melanoma 87.8% | LOX IMVI melanoma 90.3% | SK-MEL-28 melanoma 102% | SK-MEL-2 melanoma 101% | EKVX NSCLC 107% | SN12C renal 94% | UO-31 renal 88.2% | TK-10 renal 124% | ACHN renal 97.1% | CAKI-1 renal 95.4% | A498 renal 129% | CCRF-CEM leukemia 100% | MOLT-4 leukemia 94.7%

CC(=O)N1N=C(c2ccc(Nc3nc(Nc4ccc(F)cc4)nc(Nc4ccc(F)cc4)n3)cc2)CC1c1ccc(N(C)C)cc1 (stereo not given)
inactive: HCT-15 colon 46.9% | HT29 colon 50.7% | SNB-75 CNS 62.7% | SNB-19 CNS 66.2% | U251 CNS 49.8% | PC-3 prostate 32.8% | SK-MEL-5 melanoma 29.3% | UACC-62 melanoma 57% | LOX IMVI melanoma 52.5% | SK-MEL-28 melanoma 64.2% | SK-MEL-2 melanoma 40.3% | EKVX NSCLC 47.5% | SN12C renal 100% | UO-31 renal 34% | TK-10 renal 72.9% | ACHN renal 58.7% | CAKI-1 renal 59.3% | A498 renal 63.5% | MOLT-4 leukemia 14.2%
active: CCRF-CEM leukemia -2.06%

Cc1ccc(S(=O)(=O)OCC#CCOS(=O)(=O)c2ccc(C)cc2)cc1
active: SNB-75 CNS 5% | LOX IMVI melanoma -35.8% | UO-31 renal -87.1% | CAKI-1 renal -82.9% | CCRF-CEM leukemia 7.43%
inactive: HCT-15 colon 72.3% | HT29 colon 50.3% | SNB-19 CNS 70.1% | U251 CNS 22.6% | PC-3 prostate 70.4% | SK-MEL-5 melanoma 59.4% | UACC-62 melanoma 42.4% | SK-MEL-28 melanoma 74.9% | SK-MEL-2 melanoma 66.4% | EKVX NSCLC 60.9% | SN12C renal 64.1% | TK-10 renal 101% | ACHN renal 49.5% | A498 renal 85.9% | MOLT-4 leukemia 46.3%

Cc1nc2sc(C(=O)Nc3cccc4ccccc34)c(N)c2cc1C(=O)c1ccccc1
inactive: HCT-15 colon 14% | HT29 colon 14.7% | SNB-75 CNS 11.9% | SNB-19 CNS 26.9% | U251 CNS 22.8% | PC-3 prostate 21.3% | SK-MEL-5 melanoma 25% | UACC-62 melanoma 33.4% | LOX IMVI melanoma 41.8% | SK-MEL-28 melanoma 59.8% | SK-MEL-2 melanoma 46.6% | EKVX NSCLC 46% | SN12C renal 36.6% | UO-31 renal 43.5% | TK-10 renal 66.1% | ACHN renal 41.6% | CAKI-1 renal 36.5% | CCRF-CEM leukemia 12% | MOLT-4 leukemia 21.4%
active: A498 renal -10.9%

COCCn1cc(-c2nc(-c3cn(CCOC)c4ncccc34)cs2)c2cc(F)ccc21
inactive: HCT-15 colon 17.8% | HT29 colon 57.6% | SNB-75 CNS 77.4% | SNB-19 CNS 90.4% | U251 CNS 69.8% | PC-3 prostate 39.2% | SK-MEL-5 melanoma 14.4% | UACC-62 melanoma 61.8% | LOX IMVI melanoma 64.3% | SK-MEL-28 melanoma 91% | SK-MEL-2 melanoma 73.8% | EKVX NSCLC 23.2% | SN12C renal 82.3% | UO-31 renal 68.3% | TK-10 renal 28.2% | ACHN renal 76.7% | CAKI-1 renal 86.4% | A498 renal 73.3% | CCRF-CEM leukemia 72.5% | MOLT-4 leukemia 68.9%

CCN(CC)CCOc1ccc(/C(=C(\C)Cc2ccc(OC)cc2)c2ccc(OC(=O)NCc3ccccc3)cc2)cc1
inactive: HCT-15 colon 15.1% | SNB-75 CNS 59.4% | SNB-19 CNS 66.9% | U251 CNS 32.4% | PC-3 prostate 46.2% | SK-MEL-5 melanoma 26.5% | UACC-62 melanoma 34.3% | LOX IMVI melanoma 37.2% | SK-MEL-28 melanoma 38% | SK-MEL-2 melanoma 69.1% | EKVX NSCLC 73% | SN12C renal 74.7% | UO-31 renal 46.3% | TK-10 renal 71.4% | ACHN renal 81.4% | CAKI-1 renal 69.3% | A498 renal 84.8% | CCRF-CEM leukemia 23.1%
active: HT29 colon -34.8% | MOLT-4 leukemia 1.91%

COc1cc2ncnc(Nc3ccc(S(=O)(=O)Nc4nccs4)cc3)c2cc1OCCCN1CCCC1
inactive: HCT-15 colon 101% | HT29 colon 107% | SNB-75 CNS 93.8% | SNB-19 CNS 103% | U251 CNS 101% | PC-3 prostate 100% | SK-MEL-5 melanoma 105% | UACC-62 melanoma 97.2% | LOX IMVI melanoma 98.9% | SK-MEL-28 melanoma 109% | SK-MEL-2 melanoma 114% | EKVX NSCLC 107% | SN12C renal 99.9% | UO-31 renal 84.9% | TK-10 renal 123% | ACHN renal 108% | CAKI-1 renal 100% | A498 renal 104% | CCRF-CEM leukemia 100% | MOLT-4 leukemia 104%

O=C(NNc1nc2cc(F)ccc2n2c(CN3CCOCC3)ccc12)c1ccccc1
inactive: HCT-15 colon 16.9% | SNB-75 CNS 46.1% | SNB-19 CNS 18.8% | PC-3 prostate 22.9% | SK-MEL-28 melanoma 15.7% | SK-MEL-2 melanoma 34.6% | EKVX NSCLC 14.2% | SN12C renal 10.1% | UO-31 renal 12.1% | TK-10 renal 46%
active: HT29 colon 1.95% | U251 CNS -34.5% | SK-MEL-5 melanoma -9.55% | UACC-62 melanoma -4.27% | LOX IMVI melanoma -39.6% | ACHN renal 8.05% | CAKI-1 renal 7.45% | A498 renal -22.4% | CCRF-CEM leukemia 3.36% | MOLT-4 leukemia 2.3%

CSc1nc(-c2ccco2)c(C#N)c(=O)n1C
inactive: HCT-15 colon 98.1% | HT29 colon 113% | SNB-75 CNS 89.3% | SNB-19 CNS 93.7% | U251 CNS 103% | PC-3 prostate 94.4% | SK-MEL-5 melanoma 101% | UACC-62 melanoma 99.5% | LOX IMVI melanoma 97.2% | SK-MEL-28 melanoma 109% | SK-MEL-2 melanoma 94.3% | EKVX NSCLC 98.4% | SN12C renal 110% | UO-31 renal 112% | TK-10 renal 104% | ACHN renal 100% | CAKI-1 renal 89.2% | A498 renal 103% | CCRF-CEM leukemia 88.7% | MOLT-4 leukemia 95.1%

C=C(C)[C@@H]1CC[C@]2(CO)CC[C@]3(C)[C@H](CC[C@@H]4[C@@](C)(CCCN)[C@H](C(=C)C)CC[C@]43C)[C@@H]12
active: HCT-15 colon -81.7% | HT29 colon -54.4% | SNB-75 CNS -91.9% | SNB-19 CNS 1.21% | U251 CNS -88.6% | PC-3 prostate 0.447% | SK-MEL-5 melanoma -87.5% | UACC-62 melanoma -88.6% | LOX IMVI melanoma -97.8% | SK-MEL-28 melanoma -98.3% | SK-MEL-2 melanoma -61.6% | EKVX NSCLC -12.9% | SN12C renal -97.6% | UO-31 renal -43.4% | TK-10 renal -62.9% | ACHN renal -100% | CAKI-1 renal -54.9% | A498 renal -85.7% | CCRF-CEM leukemia -16% | MOLT-4 leukemia -32.4%

CCOC(=O)/C=C1\S/C(=N\Nc2cc(=O)[nH]c3ccc(Br)cc23)N(c2ccccc2)C1=O
inactive: HCT-15 colon 42.3% | HT29 colon 104% | SNB-75 CNS 80.4% | SNB-19 CNS 90.4% | U251 CNS 77.1% | PC-3 prostate 44.1% | SK-MEL-5 melanoma 98.3% | UACC-62 melanoma 78.6% | LOX IMVI melanoma 90.6% | SK-MEL-28 melanoma 95.3% | SK-MEL-2 melanoma 99.3% | EKVX NSCLC 97.2% | SN12C renal 78.9% | UO-31 renal 60.1% | TK-10 renal 90.8% | ACHN renal 73% | CAKI-1 renal 69.9% | A498 renal 95.6% | CCRF-CEM leukemia 10.5% | MOLT-4 leukemia 21.4%

CC(C)(C)c1ccc(S(=O)(=O)Oc2ccc(-c3sc4cc(OS(=O)(=O)c5ccc(C(C)(C)C)cc5)ccc4c3C(=O)c3ccc(OCCN4CCCCC4)cc3)cc2)cc1
inactive: HCT-15 colon 97.8% | HT29 colon 90.8% | SNB-75 CNS 56.6% | SNB-19 CNS 97.6% | U251 CNS 103% | PC-3 prostate 88.8% | SK-MEL-5 melanoma 99.6% | UACC-62 melanoma 95% | LOX IMVI melanoma 99.9% | SK-MEL-28 melanoma 97.8% | SK-MEL-2 melanoma 89.9% | EKVX NSCLC 83.8% | SN12C renal 98.9% | UO-31 renal 74.6% | TK-10 renal 90.4% | ACHN renal 98.1% | CAKI-1 renal 95.7% | A498 renal 105% | CCRF-CEM leukemia 93.4% | MOLT-4 leukemia 95.7%

CNC(=O)c1cc(Oc2ccc3c(c2)sc2nc(-c4cc(C(F)(F)F)cc(C(F)(F)F)c4)cn23)ccn1
inactive: HCT-15 colon 70.9% | HT29 colon 38.7% | SNB-75 CNS 23.3% | SNB-19 CNS 62.8% | U251 CNS 38.6% | PC-3 prostate 45.4% | SK-MEL-5 melanoma 33% | UACC-62 melanoma 53.3% | LOX IMVI melanoma 50.1% | SK-MEL-28 melanoma 79.3% | SK-MEL-2 melanoma 56.8% | EKVX NSCLC 45.1% | SN12C renal 60.2% | UO-31 renal 61.7% | TK-10 renal 36% | ACHN renal 50.3% | CAKI-1 renal 51.1% | A498 renal 42.5% | CCRF-CEM leukemia 64.1% | MOLT-4 leukemia 45.3%
